From PubChem BioAssay come the findings set out here.

Assay [1] can be described thus: viability loss in pontine glioma line – cell-based, JHH-DIPG-1, MIPE4.0, CellTiter-Glo, qHTS, dose response (AID 1347062; cut-off not given, nearly all actives have AC50 up to about 27 µM;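 as to AC50: cells exposed to compound for two days before readout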). Conditions: JHH-DIPG-1 viability, CellTiter-Glo ATP luminescence. Background: Cellular ATP, detected with luciferase, serves as a proxy for viable cell number.
Assay [2] in a line: viability loss in pontine glioma line – cell-based, SU-DIPG-IV, MIPE4.0, CellTiter-Glo, qHTS, dose response (AID 1347063; cut-off not given, nearly all actives have AC50 up to about 30 µM;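 also: compound exposure lasted 48 hours before the viability readout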). Conditions: CellTiter-Glo ATP luminescence.
Assay [3] can be described thus: growth inhibition of DIPG cells – cell-based, MIPE4.0 library, CellTiter-Glo luminescence, qHTS (AID 1347066; cut-off not given, nearly all actives have AC50 up to about 30 µM;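 also: cells exposed to compound for 48 hours before readout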). To be noted: SU-DIPG-VI viability, CellTiter-Glo ATP luminescence.
Assay [4] can be described thus: growth inhibition of DIPG cells – cell-based, MIPE5.0 library, qHTS (AID 1347068; cut-off not given, nearly all actives have IC50 up to about 30 µM;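 as to IC50: cells exposed to compound for 48 hours before viability readout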). To be noted: SU-DIPG-XXV viability.
A short description of assay [5]: viability loss with induced miR-34 in A549 – imaging, A549 dox-inducible miR-34, nuclei and caspase counts, primary screen (AID 1347080;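 active = compounds whose cell count with miR-34 switched on is under 0.7 times the count with it off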). To be noted: A549 miR-34 inducible, Hoechst nuclei count, 48 h.
The nature of assay [6]: compounds altering HSF1 focus formation in cells – imaging, Selleck Cancer Library (AID 1347162; in the data active = plate-normalised HSF1 focus index below about 0.46). To be noted: human cells, HSF1 nuclear foci imaging, at 10 µM; SSMD: measured here: HSF1 foci SSMD mean; cell count: measured here: cell number; plate-normalised HSF1 focus index: stronger effect = lower value.
A short description of assay [7]: MELAS cybrid and Rieske KO viability enhancers – cell-based, MELAS cybrids, Rieske KO mouse fibroblasts, CellTiter-Glo, primary screen (AID 1508586;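 active = mean z-score across replicates of 1.96 or higher in either the MELAS or the Rieske mutant cell line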;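 also: z relative to plate mean and SD of compound and empty wells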). Conditions: low glucose.
A short description of assay [8]: viability loss in pontine glioma line – cell-based, SU-DIPG-XXV, MIPE5.0, CellTiter-Glo, qHTS, dose response (AID 1347065; cut-off not given, nearly all actives have AC50 up to about 26 µM;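 also: cells exposed to compound for 48 hours before ATP readout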). To be noted: CellTiter-Glo ATP luminescence.
Assay [9] is described as follows: JHH-DIPG-1 glioma cell viability, MIPE5.0 library, CellTiter-Glo luminescence, qHTS (AID 1347067; cut-off not given, nearly all actives have AC50 up to about 26 µM;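 also: cells exposed to compound for 48 hours before readout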). Conditions: JHH-DIPG-1 glioma viability, CellTiter-Glo ATP luminescence.
Assay [10] can be described thus: viability loss in pontine glioma line – cell-based, SU-DIPG-XIII, MIPE5.0, CellTiter-Glo, qHTS, dose response (AID 1347064; cut-off not given, nearly all actives have AC50 up to about 23 µM). Conditions: CellTiter-Glo ATP luminescence.
Assay [11] is described as follows: drug combination growth inhibition, ovarian cancer – cell-based, oncology-focused library, rucaparib conditional, profiling panel (AID 1508598). Conditions: patient-derived ovarian cancer cells, CellTiter-Glo viability, 144 h, stronger effect = lower value.
Setting [12] is: stronger effect = lower value, cell number ratio, induced over uninduced.
The mark [13] stands for this setting: measured here: relative caspase fold change +Dox/-Dox.
The mark [14] stands for this setting: measured here: total cells with miR-34 induction, stronger effect = lower value.
Setting [15] is: measured here: total cells without miR-34 induction.
The mark [16] stands for this setting: MELAS cybrid survival, CellTiter-Glo 48 h, stronger effect = higher value.
The mark [17] stands for this setting: Rieske KO mouse fibroblast survival, CellTiter-Glo 72 h.

Where “and” joins values, the source holds several entries; their conditions need not be identical. Equal entries are not always repeated. Inconclusive results are not listed. Calls of active or inactive are those of the source.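 The calls were made as follows, unless noted: active = normalized viability below 100% at a tested concentration; inactive = the rest.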

One may read the AC50 as the concentration at which the activity in the assay is half-maximal. In general, IC50 refers to the concentration that inhibits the measured activity by half. In the case of `Nc1nc(N)c(N=O)c(OCC2CCCCC2)n1`, the AC50 in assay [1] is 14.8 µM (active); in assay [2] it was 4.69 µM (active); in assay [3] it was 14.8 µM (active). In assay [4], the IC50 is 14.8 µM (active). Further, the fold change is 0.992 (inactive) and 0.824 (inactive) in [5] (setting [12]); 0.923 and 0.352 in [5] (setting [13]). Besides, the cell count in assay [5] (setting [14]) is 8650 and 6730; in assay [5] (setting [15]) it was 8720 and 8160; in [6] it was 6960. This molecule showed an SSMD in [6] of 2.32. The plate-normalised HSF1 focus index in [6] was 1.14 (inactive). In addition, the z-score in [7] (setting [16]) was -0.213 (inactive); in assay [7] (setting [17]), -2.45.
As to `CCCn1c(=O)c2[nH]c(-c3cnn(Cc4cccc(C(F)(F)F)c4)c3)nc2n(CC)c1=O`, the call in assay [1], in assay [3] and in [4] was inactive. Besides, the AC50 in assay [8] is 13.2 µM (active).
`COc1cc2c(cc1Cc1cccc(Cl)c1F)c(=O)c(C(=O)O)cn2[C@H](CO)C(C)C`: in assay [1], the call was inactive. For the same molecule, the AC50 is 20.9 µM (active) in assay [3] and 26.3 µM (active) in assay [9].
Consider `COCCOC(=O)C1=C(C)NC2=C(C(=O)CC(c3ccccc3OC)C2)C1c1cccc(O)c1` (stereo not given), for which the outcome in assay [1], in [3] and in [4] was inactive.
For `COc1ccc2c(Oc3ccc(NC(=O)c4c(C)n(CC(C)(C)O)n(-c5ccccc5)c4=O)cc3F)ccnc2c1`, the result in assay [1], in assay [10], in assay [3] and in [4] was inactive. In addition, the AC50 in assay [8] and in [9] was 20.9 µM (active) throughout.
For the molecule `CC(O)[C@@H]1NC(=O)[C@H](CCCCN)NC(=O)[C@@H](Cc2c[nH]c3ccccc23)NC(=O)[C@H](Cc2ccccc2)NC(=O)[C@@H](NC(=O)[C@H](N)Cc2ccccc2)CSSC[C@@H](C(=O)N[C@H](CO)[C@@H](C)O)NC1=O` (stereo not given in full), the molecule was called inactive in assay [1], in assay [2] and in assay [3].
Turning to `Fc1ccc(CNc2ncnc3ccc(F)cc23)cc1`, the outcome in assay [1], in [10] and in assay [4] was inactive.
Regarding `CC(=O)N(C)C1(c2ccccc2)CCN(CCC[C@]2(c3ccc(Cl)c(Cl)c3)CCCN(C(=O)c3ccccc3)C2)CC1`, the AC50 in assay [1] was 29.6 µM (active); in [2] it was 26.4 µM (active); in assay [3], 33.2 µM (active).
As usually defined, the viability is a read-out of living cells in per cent, often relative to untreated cells. Take `CCOc1cc(N2CCC(O)CC2)ccc1Nc1ncc2c(n1)N(C)c1ccccc1C(=O)N2C`: the AC50 in assay [1] is 7.43 µM (active); in assay [9] it was 20.9 µM (active). Besides, the outcome in [3] was inactive. The IC50 in [4] is 18.6 µM (active). In addition, the fold change in [5] (setting [12]) was 0.886 (inactive); in assay [5] (setting [13]) it was 0.548. The cell count in assay [5] (setting [14]) was 6240; in assay [5] (setting [15]), 7040. For the same molecule, the z-score in [7] (setting [16]) is -0.56 (inactive); in [7] (setting [17]), -1.56. In addition, the viability in [11] (at 0.000305 µM, OCI-C5x cells, with rucaparib 10 µM, 100% = cells with rucaparib alone) is 123% (inactive); in [11] (at 0.000305 µM, OCI-C5x cells, without rucaparib) it was 120% (inactive); in assay [11] (at 0.000305 µM, OCI-P5x cells, with rucaparib 20 µM, 100% = cells with rucaparib alone), 94.3% (active); in assay [11] (at 0.000305 µM, OCI-P5x cells, without rucaparib), 101% (inactive); in assay [11] (at 0.00122 µM, OCI-C5x cells, with rucaparib 10 µM, 100% = cells with rucaparib alone), 122% (inactive); in [11] (at 0.00122 µM, OCI-C5x cells, without rucaparib), 109% (inactive). Moreover, the viability in assay [11] (at 0.00122 µM, OCI-P5x cells, with rucaparib 20 µM, 100% = cells with rucaparib alone) was 99.4% (active); in assay [11] (at 0.00122 µM, OCI-P5x cells, without rucaparib) it was 105% (inactive); in [11] (at 0.00488 µM, OCI-C5x cells, with rucaparib 10 µM, 100% = cells with rucaparib alone), 119% (inactive); in [11] (at 0.00488 µM, OCI-C5x cells, without rucaparib) it was 112% (inactive); in assay [11] (at 0.00488 µM, OCI-P5x cells, with rucaparib 20 µM, 100% = cells with rucaparib alone), 91.8% (active); in [11] (at 0.00488 µM, OCI-P5x cells, without rucaparib) it was 102% (inactive). Moreover, the viability in [11] (at 0.0195 µM, OCI-C5x cells, with rucaparib 10 µM, 100% = cells with rucaparib alone) was 124% (inactive); in [11] (at 0.0195 µM, OCI-C5x cells, without rucaparib) it was 117% (inactive); in assay [11] (at 0.0195 µM, OCI-P5x cells, with rucaparib 20 µM, 100% = cells with rucaparib alone) it was 94% (active); in assay [11] (at 0.0195 µM, OCI-P5x cells, without rucaparib), 99.5% (active); in [11] (at 0.0781 µM, OCI-C5x cells, with rucaparib 10 µM, 100% = cells with rucaparib alone) it was 131% (inactive); in assay [11] (at 0.0781 µM, OCI-C5x cells, without rucaparib) it was 124% (inactive). Also, the viability was 96.6% (active) in assay [11] (at 0.0781 µM, OCI-P5x cells, with rucaparib 20 µM, 100% = cells with rucaparib alone); 108% (inactive) in [11] (at 0.0781 µM, OCI-P5x cells, without rucaparib); 109% (inactive) in assay [11] (at 0.313 µM, OCI-C5x cells, with rucaparib 10 µM, 100% = cells with rucaparib alone); 131% (inactive) in assay [11] (at 0.313 µM, OCI-C5x cells, without rucaparib); 88.3% (active) in assay [11] (at 0.313 µM, OCI-P5x cells, with rucaparib 20 µM, 100% = cells with rucaparib alone); 95.6% (active) in [11] (at 0.313 µM, OCI-P5x cells, without rucaparib). The viability in assay [11] (at 1.25 µM, OCI-C5x cells, with rucaparib 10 µM, 100% = cells with rucaparib alone) was 101% (inactive); in assay [11] (at 1.25 µM, OCI-C5x cells, without rucaparib), 121% (inactive); in assay [11] (at 1.25 µM, OCI-P5x cells, with rucaparib 20 µM, 100% = cells with rucaparib alone) it was 84.7% (active); in [11] (at 1.25 µM, OCI-P5x cells, without rucaparib), 90.7% (active); in assay [11] (at 5 µM, OCI-C5x cells, with rucaparib 10 µM, 100% = cells with rucaparib alone) it was 85.7% (active); in assay [11] (at 5 µM, OCI-C5x cells, without rucaparib), 119% (inactive). In addition, the viability in assay [11] (at 5 µM, OCI-P5x cells, with rucaparib 20 µM, 100% = cells with rucaparib alone) was 35.5% (active); in [11] (at 5 µM, OCI-P5x cells, without rucaparib) it was 75.3% (active).
